Inconclusive results are not listed. The source made the active and inactive calls. Calls follow the shape of the dose curve; as a rule, active = well fitted curve in the direction sought with a large enough effect; inconclusive = small, poorly fitted or top-dose-only effect, or another doubt; inactive = no such curve, though single readings can be large; an effect the other way counts as inactive or inconclusive.
Tests used:
[1] = test system: UISO; test: qHTS assay to identify novel small-molecules to repurpose for Merkel cell carcinoma treatment (AID 1296009); details: MCC and control cell lines, CellTiter-Glo viability, 72 h; series mostly up to 46 µM; also: nearly all actives have a fitted effect of over 60% in size
Outline: (§1)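 Dose-response viability screen; 72 hr exposure at 37 degree celsius; CellTiter-Glo added, 10 min room temperature, luminescence read; RLUs scaled between no-cell and DMSO wells.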

[2] = test system: WaGa; test: as above; details: MCC and control cell lines, CellTiter-Glo viability, 72 h; series mostly up to 46 µM
Outline: as §1

[3] = test system: C33A; test: Primary qHTS to identify gynecologic anti-cancer compounds using libraries of approved drugs and bioactive compounds (AID 1345084); details: Gynecologic cancer cell panel viability, ATPlite luminescence, 48 h; series mostly up to 57.5 µM; also: nearly all actives have a fitted effect of over 55% in size
Outline: (§2)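 Five-concentration response, 48 h; readout is ATP-driven luciferase luminescence.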

[4] = test system: CAOV3; test: as above; details: Gynecologic cancer cell panel viability, ATPlite luminescence, 48 h; series mostly up to 57.5 µM
Outline: as §2

[5] = test system: CASKI; test: as above; details: Gynecologic cancer cell panel viability, ATPlite luminescence, 48 h; series mostly up to 57.5 µM
Outline: as §2

[6] = test system: Es-2; test: as above; details: Gynecologic cancer cell panel viability, ATPlite luminescence, 48 h; series mostly up to 57.5 µM
Outline: as §2

[7] = test system: HeLa; test: as above; details: Gynecologic cancer cell panel viability, ATPlite luminescence, 48 h; series mostly up to 57.5 µM
Outline: as §2

[8] = test system: Hek293T; test: as above; details: Gynecologic cancer cell panel viability, ATPlite luminescence, 48 h, control line for the selectivity index; series mostly up to 57.5 µM
Outline: as §2

[9] = test system: NIH3T3; test: qHTS assay to identify novel small-molecules to repurpose for Merkel cell carcinoma treatment (AID 1296009); details: MCC and control cell lines, CellTiter-Glo viability, 72 h; at 44.8 µM (top of the series) unless noted; also: nearly all actives have a fitted effect of over 60% in size
Outline: as §1

[10] = test system: JEG-3; test: Primary qHTS to identify gynecologic anti-cancer compounds using libraries of approved drugs and bioactive compounds (AID 1345084); details: Gynecologic cancer cell panel viability, ATPlite luminescence, 48 h; series mostly up to 57.5 µM; also: nearly all actives have a fitted effect of over 55% in size
Outline: as §2

Measured: Potency
Potency is read from the fitted curve at half-maximal effect.

CCCCCCCCCCCC[N+](C)(C)Cc1ccccc1
active: [1] 1.19 µM | [2] 1.88 µM | [3] 2.51 µM | [4] 5.62 µM | [5] 2.24 µM | [6] 7.94 µM | [7] 10 µM | [8] 15.8 µM

Nc1ncnc2c1ncn2Cc1c(F)cccc1Cl
not listed: [4]
inactive: all other assays above

CN(C)CCN1CCN(c2cccc(Cl)c2)C1=O
not listed: [4]
inactive: all other assays above

CC(=O)N1CCN(c2ccc(O)cc2)CC1
active: [2] 23.7 µM
not listed: [1]
inactive: all other assays above

CC(C)CCCC(C)NCCC(C)C (stereo not drawn)
not listed: [4] | [5]
inactive: all other assays above

CCC(C(=O)OCCN1CCOC(c2ccccc2)C1C)c1ccccc1 (stereo not drawn)
not listed: [9]
inactive: all other assays above

CCC1(c2cnc[nH]2)Cc2ccccc2C1
not listed: [4]
inactive: all other assays above

Cc1cc(O)c(C)c(C)c1O
not listed: [1] | [4]
inactive: all other assays above

CC(C)(C)c1ccc(C(=O)CCCCl)cc1
not listed: [7]
inactive: all other assays above

Nc1nc2ccccc2n1Cc1ccc(F)cc1
not listed: [1] | [2] | [8]
inactive: all other assays above

O=C(Nc1ccc(S(=O)(=O)N2CCOCC2)cc1)c1cc(Cl)ccc1NS(=O)(=O)c1ccc(Cl)s1
not listed: [3]
inactive: all other assays above

CCOc1ncc(F)c(=O)[nH]1
not listed: [9]
inactive: all other assays above

Reference: PubChem BioAssay (NCATS)
